SARS PLP yeast: qHTS of Yeast-based Assay for SARS-CoV PLP; S. cerevisiae expressing SARS-CoV PLpro, growth rescue; Potency, µM (series often up to 32.9 µM), for inactives: at the highest dose activity, positive = growth rescue, usual class: activators; 330,000 tested, 0.19% active; calls by dose curve; further: potency means the concentration at half of the fitted maximal effect; 0% is about no effect; nearly all actives have a fitted effect of over 55% in size
MARV entry inh: qHTS for inhibitors of binding or entry into cells for Marburg Virus; AID 540276, 2011; Potency, µM (top dose mostly 37.8 µM), for inactives: at the top dose activity change, negative = inhibition, hits mostly inhibitors; Marburg virus pseudotyped entry inhibition, cell reporter; 300,000 tested, 1.8% active; calls by dose curve; tested in HEK293 cells; further: potency means the concentration at half of the fitted maximal effect; on the % scale 0 is the no-effect control and ±100 the full control effect
Lassa entry inh: qHTS for Inhibitors of binding or entry into cells for Lassa Virus; Lassa virus pseudotype entry inhibition, cell reporter; Potency, µM (titrated, usually from 37.9 µM), for inactives: at the top dose activity change, negative = inhibition, most hits filed as inhibitors; 300,000 tested, 1.2% active; calls by dose curve; tested in HEK293 cells; further: potency means the concentration at half of the fitted maximal effect; on the % scale 0 is the no-effect control and ±100 the full control effect; nearly all actives have a fitted effect of over 50% in size
HCV inh: qHTS Assay for Inhibitors of Hepatitis C Virus (HCV). 340,000 tested, 3.4% active. Potency, µM (doses to about 41.8 µM), for inactives: at the top dose activity change, negative = inhibition, most hits filed as inhibitors. Huh7.5.1 HCVcc-Cre infection, luciferase reporter, 44 h. AID 651820, 2012; active means well fitted inhibition curve with a large enough effect; inconclusive means small, poorly fitted or top-dose-only effect, or another doubt; inactive means no such curve, though single readings can be large or run the other way; further: potency means the concentration at half of the fitted maximal effect; on the % scale 0 is the no-effect control and ±100 the full control effect
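Infectious HCVcc-Cre (~0.5 moi) was added to cells just after compound, with cells seeded 4 h earlier at 1,000 per well. Luciferase activity after 44 h culture reported infection; substrate was incubated 15 min at room temperature before reading.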
FMDV antiviral: High Throughput Screening for Foot and Mouth Disease Virus Antivirals; FMDV antiviral cell-based qHTS; Potency, µM (top dose mostly 57.9 µM), without a hit: at the highest dose activity change, negative = inhibition, most hits filed as inhibitors; 410,000 tested, 1.2% active; AID 1159524, 2015; calls by dose curve; tested in HEK293T cells; further: read-out not given here; potency means the concentration at half of the fitted maximal effect; on the % scale 0 is the no-effect control and ±100 the full control effect; nearly all actives have a fitted effect of over 45% in size
HCMV inh: qHTS Assay for inhibitors of the human cytomegalovirus (HCMV); HFF cells, HCMV-luciferase reporter, 72 h; hits give low values; activity change, negative = inhibition, % at 57.5 µM; 410,000 tested, 4.5% active; AID 1259415, 2018; in the data active means activity change below about -60%; inconclusive means no clear call, values can overlap the other calls; inactive means above about -39%; further: on the % scale 0 is the no-effect control and ±100 the full control effect
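Luciferase read-out from HCMV-luciferase-infected HFFs (MOI 1 PFU/cell) 72 h post infection at 37C; compounds added after 16 h cell attachment; activity normalized between buffer-only basal and Salinomycin (10uM) inhibitor controls.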
An asterisk follows results filed as active; ? = inconclusive; · = no result shown; [ ] = dose if it differs, or a comment. This is a sample that favours compounds with a hit; in the whole collection about 8% have one here.

SMILES	SARS PLP yeast	MARV entry inh	Lassa entry inh	HCV inh	FMDV antiviral	HCMV inh
CC(OC(=O)c1cc2sccc2n1C)C(=O)NC(C)(C)C (stereo unspecified)	-0.1%	·	·	10µM*	-22.5%	-15.8
CC(C)(C)OC(=O)C[C@H]1C/C=C\C[C@H](CC(=O)NCCO)C(=O)N2CCC[C@@H]2COC1=O	8.0%	·	·	17.1%	-1.6%	-60.4*
O=C(NC1CCCC1)C1C(c2ccccc2)=Nc2ccccc2N1C(=O)c1ccc(C(F)(F)F)cc1 (stereo unspecified)	·	·	·	·	8.7%	-83.4*
Cc1ccc(N=Cc2c(O)c3ccccc3oc2=O)cc1F	13.3%	·	·	10.8%	30.5%	37.9
COC(=O)c1cc(=O)nc(NN=Cc2ccccc2)s1	·	·	·	·	·	18.4
CCNc1ncc2nc(-c3ccccc3)c(=O)n(-c3ccc(OC)cc3)c2n1	·	·	·	·	3.3%	·
c1cncc(OC2CCN(Cc3ccc4c(c3)CN(Cc3nc5ccccc5s3)CCO4)CC2)c1	·	·	·	·	13.6%	·
CC(C)=CCCC(C)=CCON=C1C[C@@H](O)[C@@H](O)[C@@H]2[C@H]3C(=O)N(Cc4ccccc4)C(=O)[C@@H]3CC[C@@H]12	·	3.0%[14.2 µM]	·	·	·	·
O=C(NC1CCCC1)C1C(c2ccc(C(F)(F)F)cc2)=Nc2ccccc2N1C(=O)c1cccc(C(F)(F)F)c1 (stereo unspecified)	·	·	·	·	16.1%	61.8
O=C(CNc1cc(S(=O)(=O)N2CCOCC2)ccc1N1CCOCC1)Nc1cccc(C(F)(F)F)c1	-6.9%	13.2%[46.1 µM]	?	8.1%	-10.3%	0.7
O=C(Nc1nc(-c2cccs2)cs1)c1ccc(S(=O)(=O)N2CCCC2)cc1	-4.8%	11.6µM*	20.6µM*	?	10µM*	-90.3*
Cc1ccc(-c2n[nH]c(=S)n2/N=C/c2ccc(C)s2)cc1	-1.9%	-10.1%	1.26µM*	0.1%	-6.0%	13.8
COC(=O)Cc1ccc(NC(=O)c2ccc3c(c2)C(=O)N(CC2CCCO2)C3=O)cc1 (stereo unspecified)	-3.0%	10.2%	14.2%	-0.8%	28.2µM*	-29.6
COc1ccc2c(c1)C(C)=CC(C)(C)N2S(=O)(=O)c1ccc(C)cc1	-4.3%	?	?	-20.0%	?	-85.9*
O=C(Nc1cccc(S(=O)(=O)N2CCCCC2)c1)c1ccccc1NS(=O)(=O)c1ccc(F)cc1	2.4%	?	-25.0%	?	?	-97.6*
CCOc1ccccc1C(=O)N[C@H](C(=O)OCc1csc(CC(=O)Nc2ccc(C)cc2)n1)C(C)C	1.6%	?	?	11.2µM*	?	20.9
COc1ccc(S(=O)(=O)NCC2CCCN(C(=O)c3ccco3)C2)cc1 (stereo unspecified)	1.3%	2.0%[46.1 µM]	-0.8%	5.7%	66.4%	38.6
CCN(CC)CC(O)Cn1c2ccccc2c2ccccc21 (stereo unspecified)	-3.0%	12.6µM*	?	?	-25.7%	?
O=C(CNc1cc(S(=O)(=O)N2CCCC2)ccc1OCC(F)(F)F)Nc1cccc(C(F)(F)F)c1	-7.6%	?	?	11.2µM*	?	-68.6*
CCOC(=O)c1ccc(N2C(=O)c3n[nH]c(-c4ccco4)c3C2c2cccc(OC)c2)cc1 (stereo unspecified)	·	?	?	·	?	-10.4
CC1=CC[C@@H](C)O[C@@]2(C1)C(=O)N(Cc1ccc(Br)cc1)c1ccccc12	·	14.4%[14.2 µM]	?	·	·	·
c1csc(CNc2nc(-c3ccoc3)nc3ccccc23)c1	·	·	·	·	-5.0%	·
C=CCNC(=S)Nc1cccc([N+](=O)[O-])c1	6.3%	·	·	-4.1%	4.7%	-89.7*
Cc1ccc2nc(CSc3nc(C)ccc3C#N)[nH]c2c1	-25.4%	2.31µM*	1.03µM*	?	8.91µM*	144.2
CC(Sc1nc2cc([N+](=O)[O-])ccc2n1-c1ccc(F)cc1)C(=O)NCc1ccc2c(c1)OCO2 (stereo unspecified)	14.8%	?	?	?	-2.1%	-21.6
O=C(c1ccccc1)c1c[nH]cc1-c1ccccc1	4.4%	3.6%	3.0%	6.8%	-13.1%	-12.6
CCOc1ccc(-n2c(-c3ccc(Br)cc3)c[n+]3c2CCCCC3)cc1	-2.7%	?	?	-13.9%	?	-98.9*
O=C(Nc1ccc(Oc2ccccc2)nc1)C1CCN(Cc2cccc(F)c2)CC1	2.3%	?	-15.2%	·	?	-68.8*
O=C(C1CCCN(c2ncnc3c2nc2n3CCCCC2)C1)N1CCN(c2ccc(F)cc2)CC1 (stereo unspecified)	-1.9%	?	?	11.2µM*	?	-14.6
